The list is not random: actives were taken first. Their share in the collection is about 19%.
TGFb inhibitor: inhibitors of TGF-b signaling. HepG2 CAGA-GFP TGF-b/SMAD3 reporter, GFP fluorescence, 18 h; TGF-beta stimulated, 500 pg/mL final. Potency, µM (top dose mostly 46.1 µM), for inactives: at the top dose activity, negative = inhibition, hits mostly inhibitors. hit rate 1.2% among 410,000. AID 588855; further: potency means the concentration at half of the fitted maximal effect; on the % scale 0 is the no-effect control and ±100 the full control effect; nearly all actives have a fitted effect of over 65% in size
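Cell-based qHTS in HEPG2 carrying a CAGA-GFP Smad reporter; compounds added before 500 pg/mL final TGF-beta, 18 h incubation at 37 degrees C, GFP fluorescence quantified per cell by imaging cytometry.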
TDP1 block: blocks human tyrosyl-DNA phosphodiesterase 1; Q9NUW8; recombinant TDP1, AlphaScreen DNA substrate cleavage; Potency, µM (titrated, usually from 130 µM), for the others: at the highest dose activity change, negative = inhibition, actives largely listed as inhibitors; hit rate 0.28% among 350,000; AID 485290; further: potency means the concentration at half of the fitted maximal effect; on the % scale 0 is the no-effect control and ±100 the full control effect; nearly all actives have a fitted effect of over 40% in size
Target sequence (Q9NUW8 whole entry, looked up): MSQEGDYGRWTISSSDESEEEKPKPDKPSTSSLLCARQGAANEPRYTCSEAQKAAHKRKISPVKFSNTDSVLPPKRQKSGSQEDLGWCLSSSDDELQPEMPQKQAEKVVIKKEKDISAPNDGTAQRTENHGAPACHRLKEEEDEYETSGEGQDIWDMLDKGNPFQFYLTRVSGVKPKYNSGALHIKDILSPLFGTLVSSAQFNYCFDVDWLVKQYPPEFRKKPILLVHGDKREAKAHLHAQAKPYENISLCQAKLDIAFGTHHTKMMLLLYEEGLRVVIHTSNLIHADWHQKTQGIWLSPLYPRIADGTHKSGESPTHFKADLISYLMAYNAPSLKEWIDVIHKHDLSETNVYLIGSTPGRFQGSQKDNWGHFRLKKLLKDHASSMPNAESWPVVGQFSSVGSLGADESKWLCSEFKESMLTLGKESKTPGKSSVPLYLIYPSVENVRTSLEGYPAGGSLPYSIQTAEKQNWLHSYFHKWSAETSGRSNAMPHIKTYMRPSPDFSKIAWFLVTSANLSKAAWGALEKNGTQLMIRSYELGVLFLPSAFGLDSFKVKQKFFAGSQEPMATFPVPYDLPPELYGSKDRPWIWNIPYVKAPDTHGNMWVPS
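Steps: enzyme plus compound, 15 min RT; add biotin/phosphotyrosine-FITC oligonucleotide (15 nM final), react 5 min; add donor/acceptor beads (10 ug/ml final), 10 min; read AlphaScreen. Tdp1 at 1 nM final.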
DT40 TDP1 CPT: growth inhibition of DT40 Tdp1-/-;hTDP1 cells with camptothecin (screen for TDP1 inhibitors) | Potency, µM (titrated, usually from 46.2 µM), inactives show at the top dose activity change, negative = growth inhibition, usual class: inhibitors | hit rate 12% among 420,000 | chicken DT40 Tdp1-/-;hTDP1 cells + 20 nM CPT, ATP luminescence, 48 h | AID 686979; further: potency means the concentration at half of the fitted maximal effect; on the % scale 0 is the no-effect control and ±100 the full control effect; nearly all actives have a fitted effect of over 55% in size
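Chicken DT40 Tdp1-/- cells complemented with human TDP1, 400 cells/well, exposed to compounds plus 20 nM camptothecin for at least 48 h at 37 C; viability read as ATP content by CellTiter-Glo luminescence.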
IL-1B inflam inh: inhibitors of inflammasome signaling (IL-1 beta secretion). THP-1 LPS/ATP IL-1B secretion, AlphaLISA, 16 h; hits give low values. activity change, % at 57.5 µM. hit rate 4.7% among 360,000. AID 743279; in the data active means activity change below about -50%; inconclusive means mostly about -30% to -49%; further: on the % scale 0 is the no-effect control and ±100 the full control effect
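THP-1 cells pretreated 1 hr with compounds (up to 57.5 uM final), then stimulated with LPS (250 ng/mL final) plus ATP (1.25 mM final); secreted IL-1B measured by AlphaLISA after 16 hr, decreased signal indicating inhibition.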
HepG2 tox: counter-screen for TGF-b inhibitors: cytotoxicity in HepG2 cells. Potency, µM (doses to about 46.1 µM), for the others: at the top dose activity change, negative = cytotoxicity, actives largely listed as cytotoxic. HepG2 CAGA-GFP viability, ATP luminescence, 18 h. hit rate 0.76% among 410,000. AID 588856; further: potency means the concentration at half of the fitted maximal effect
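CellTiter-Glo luminescence gave cytotoxicity after 18 hours at 37 degrees C. The cells were HepG2 CAGA-GFP in 1% FBS DMEM, stimulated with 500 pg/mL TGF-beta after compound addition. %Activity was normalised to no-cell wells (complete cell-killing) and DMSO (no toxicity), and curves were fitted and classified.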
TDP1 cell noCPT: qHTS for Inhibitors of human tyrosyl-DNA phosphodiesterase 1 (TDP1): qHTS in cells in absence of CPT | DT40 Tdp1-/- hTDP1 cells, no CPT, ATP luminescence, 48 h | Potency, µM (titrated, usually from 46.2 µM), for the others: at the top dose activity change, negative = growth inhibition, usual class: inhibitors | hit rate 15% among 420,000; further: potency means the concentration at half of the fitted maximal effect; on the % scale 0 is the no-effect control and ±100 the full control effect; nearly all actives have a fitted effect of over 55% in size
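Seeded 400 DT40-hTDP1 cells/well (vehicle DMSO, no 20 nM CPT); pinned compounds; ≥48 hr at 37 °C; CellTiter-Glo luminescence as viability measure.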
Numbers without * were called inactive; i = inactive; ? = inconclusive; nt = not tested or not shown; [ ] = dose if it differs, or a comment. Unless noted, the call rests on the fitted dose curve; in most records, active means well fitted curve in the direction sought with a large enough effect; inconclusive means small, poorly fitted or top-dose-only effect, or another doubt; inactive means no such curve, though single readings can be large; an effect the other way counts as inactive or inconclusive.

SMILES	TGFb inhibitor	TDP1 block	DT40 TDP1 CPT	IL-1B inflam inh	HepG2 tox	TDP1 cell noCPT
COc1ccc(CCNC(=O)Cc2ccc(NC(=O)N3CCSc4ncccc43)cc2)cc1OC	0%	0%	-27%	nt	-3%	?
CCOC(=O)c1ccc(NC(=O)C2CCCN(c3ncnc4onc(-c5ccc(F)cc5)c34)C2)cc1 (centres undefined)	?	-2%	21µM*	nt	-26%	15µM*
C#CCOCCOCCOCCNc1nc(N2CCN(C(=O)CCCCCCCCCCNC(=O)[C@H](CCCN=C(N)N)n3cc(C[C@@H](C)CC)nn3)CC2)nc(N2CCN(C(=O)CCCCCCCCCCNC(=O)[C@@H]([C@H](C)CC)n3cc(CCCCCN)nn3)CC2)n1	nt	17%	nt	nt	nt	nt
Cc1ccccc1CNC(=O)c1ccc(CN2CC(=O)N3CCCCC3C2=O)cc1 (centres undefined)	?	2%	-9%	nt	-43%	-7%
OCCCc1nc2ccccc2n1CCc1ccccc1	-12%	6%[56.1 µM]	0%	-1	4%	-8%
COc1ccc(-n2c(-c3ccco3)nc3c(cnn3-c3ccccc3Cl)c2=O)cc1	?	5%	?	nt	-17%	?
COc1cc2cc(Oc3ccc4ccc(=O)oc4c3)c(=O)oc2cc1O[C@@H]1O[C@H](CO)[C@@H](O)[C@H](O)[C@H]1O	0%	25µM*	-7%	22	7%	-3%
COc1ccc(N2CCN(C(=O)C3CCCN(c4ncnc5c4nc4n5CCCCC4)C3)CC2)cc1 (centres undefined)	-16%	5%	21µM*	-2	-35%	16µM*
CCn1c(=O)c2sccc2n2c(CCC(=O)Nc3ccc(OC)cc3OC)nnc12	4%	0%	-6%	nt	0%	4%
CC(=O)N/C(=C/C(C)C)c1ccccc1	3%	2%	5%	9	16%	2%
CC(=O)N1CCC2(CC1)C/C(=N\NC(=S)Nc1ccc(C)cc1)c1cc(O)ccc1O2	2%	10%	15µM*	-29	-44%	?
COc1ccc(/C(C)=N/N=C(N)N)c(OC)c1	-9%	3%	18µM*	6	-7%	-26%
Cc1cccc(NC(=O)C(=O)NCC(c2cccnc2)N2CCOCC2)c1 (centres undefined)	5%	3%	-20%	nt	9%	-28%
Cc1ccc(NC(=O)Nc2nc3c(s2)CCCCCC3)cc1C	2%	5%	13µM*	nt	-79%	13µM*
CCCCn1c(N)c(N(CC(C)C)C(=O)COC(=O)Cc2cccc(OC)c2)c(=O)[nH]c1=O	-20%	1%	-6%	8	1%	1%
C[C@H](NC(=O)c1nc[nH]c1C(=O)N[C@@H](C)C(=O)OC(C)(C)C)C(=O)OCc1ccccc1	-15%	nt	-13%	27	5%	-16%
CCOC(=O)c1sc(NC(C)=O)cc1C	-3%	-1%	-28%	-20	-23%	1%
CN(C)CCCC(C)(O)C(Cc1ccccc1)c1ccccc1 (centres undefined)	-2%	5%	?	-17	-2%	21µM*
CNc1nc(-c2ccc3c(c2)CCN3C(=O)c2cccc(F)c2)cs1	-18%	8%	23µM*	?	-28%	21µM*
O=c1[nH]cc(C=NNc2ccccc2)c(=O)[nH]1	-3%	nt	-1%	28	-30%	-8%
Cc1cccc(C(=O)NCC(=O)OC(C(=O)Nc2cc(C(F)(F)F)ccc2Cl)c2ccccc2)c1 (centres undefined)	nt	-3%	nt	nt	nt	nt
COc1cc(OC)cc(C(=O)NC(=S)N(Cc2ccccc2)C(C)C)c1	-2%	nt	?	4	-45%	?
COc1ccc(S(=O)(=O)N2CCN(Cc3nc4ccc(C)cc4o3)CC2)cc1OC	-19%	9%	?	nt	-19%	-20%
CCOc1ccc(N=Cc2ccc(N(C)C)cc2)c(O)c1	?	nt	15µM*	18	-77%	7.3µM*
COc1cccc(CCNc2ncnc3c2nnn3C)c1	?	5%	?	nt	-44%	8.2µM*
SMILES	TGFb inhibitor	TDP1 block	DT40 TDP1 CPT	IL-1B inflam inh	HepG2 tox	TDP1 cell noCPT
Cc1noc(CN(C)c2ncnc3ccc(-c4ccc5c(c4)OCO5)cc23)n1	nt	-6%	nt	nt	nt	nt
CCOc1ccccc1NC(=O)c1cc(S(=O)(=O)NCc2ccco2)ccc1F	?	-5%	15µM*	-7	-19%	-82%
O=C(Nc1ccc(Cl)cn1)c1ccc([N+](=O)[O-])o1	11µM*	-2%	2.3µM*	-226*	18µM*	15µM*
CC(C)CNC(=O)CSc1n[nH]c(=O)n1CCc1ccccc1	10%	nt	-5%	-14	15%	10%
O=C(Nc1ccc(Br)cc1F)c1cc(S(=O)(=O)NC2CCCC2)ccc1F	?	3%	21µM*	nt	-65%	16µM*
COc1cc(NS(C)(=O)=O)ccc1Cc1c2ccccc2nc2ccccc12	nt	13%[56.1 µM]	0.082µM*	nt	nt	0.16µM*
CNc1sc(C(=O)c2ccc(F)cc2)c(N)c1-c1nc2ccccc2s1	-21%	12%	5.2µM*	10	0%	7.3µM*
O=C(CCn1c2c(c3ccccc31)CCCC2)NNC(=O)c1ccc([N+](=O)[O-])cc1	?	6%	21µM*	-2	-4%	12µM*
CCn1cc(C(=O)NCc2ccc(C)cc2)c(=O)c2cc(S(=O)(=O)N(C)C3CCCCC3)ccc21	?	-2%	?	nt	-10%	?
CC(=O)c1ccc(N2CCN(c3ncnc4c3cnn4-c3cc(Cl)ccc3C)CC2)cc1	-13%	3%	2.6µM*	nt	-13%	5.8µM*
COc1ccc2c(c1)C(=O)[C@@H](OC(=O)NS(=O)(=O)c1ccc(F)cc1)[C@H](c1ccc(OC)c(Br)c1)O2	nt	1%	nt	nt	nt	nt
O=C1NC[C@H](Cc2ccccc2)N(C[C@@H]2CCCN2C[C@H](Cc2ccc(O)cc2)N2C[C@H](Cc3ccc(O)cc3)N(CC3CCCCC3)C(=O)C2=O)C1=O	nt	nt	?	?	nt	23µM*
COc1ccccc1N1CCN(S(=O)(=O)c2c(C)sc3ncn(CC(=O)Nc4ccc(C(C)C)cc4)c(=O)c23)CC1	2%	0%	?	nt	3%	?
COc1cccc(CN2CCCC(c3nc(-c4ccncc4)ncc3-c3ccccc3)C2)c1O (centres undefined)	nt	nt	?	nt	nt	16µM*
CNC(=O)C1CCC(=O)N1Cc1ccccc1Cl (centres undefined)	29%	-2%	-3%	7	-9%	-2%

Bioassay records: PubChem BioAssay, National Center for Advancing Translational Sciences (NCATS)
